Records with an inconclusive call do not appear. Where a call stands in place of a potency, no number is given. Unmarked numbers belong to inactive results. Calls of active or inactive are those of the source. Calls come from the whole dose curve; as a rule, active = well fitted curve in the direction sought with a large enough effect; inconclusive = small, poorly fitted or top-dose-only effect, or another doubt; inactive = no such curve, though single readings can be large; an effect the other way counts as inactive or inconclusive.
What was measured:
[1] = Quantitative highthroughput screen to assess conditional lethalithy of NOMO1 cells grown in RPMI1640 with untreated serum (RPMI+s) (AID 1963876); note: nearly all actives have a fitted effect of over 35% in size; note: potency is the fitted concentration of half-maximal effect
Method in brief: (§1)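 Each medium arm—HPLM with 10% dialyzed FBS, or RPMI1640 with 5 mM glucose and 10% untreated or dialyzed FBS—was screened against an 11-point, 3-fold compound titration for 48 h at 37 °C, with CellTiter-Glo luminescence as endpoint.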

[2] = Quantitative highthroughput screen to assess conditional lethalithy of P12 Ichikawa cells grown in Human Plasma-Like Medium with dialyzed fetal bovine serum (HPLM+ds) (AID 1963879); details: Potency: viability; note: nearly all actives have a fitted effect of over 35% in size; note: potency is the fitted concentration of half-maximal effect; for viability: series mostly up to about 46 µM
Method in brief: as §1

[3] = Quantitative highthroughput screen to assess conditional lethalithy of P12 Ichikawa cells grown in RPMI1640 with dialyzed fetal bovine serum (RPMI+ds) (AID 1963880); details: Potency: P12-Ichikawa viability; note: nearly all actives have a fitted effect of over 35% in size; note: potency is the fitted concentration of half-maximal effect
Method in brief: as §1

[4] = Quantitative highthroughput screen to assess conditional lethalithy of P12 Ichikawa cells grown in RPMI1640 with untreated serum (RPMI+s) (AID 1963881); details: Potency: viability; note: nearly all actives have a fitted effect of over 35% in size; note: potency is the fitted concentration of half-maximal effect; for viability: series mostly up to about 46 µM
Method in brief: as §1

[5] = Quantitative highthroughput screen to assess conditional lethalithy of SEM cells grown in Human Plasma-Like Medium with dialyzed fetal bovine serum (HPLM+ds) (AID 1963882); note: nearly all actives have a fitted effect of over 35% in size; note: potency is the fitted concentration of half-maximal effect; for viability: series mostly up to about 46 µM
Method in brief: as §1

[6] = Quantitative highthroughput screen to assess conditional lethalithy of SEM cells grown in RPMI1640 with unreated serum (RPMI+s) (AID 1963883); note: nearly all actives have a fitted effect of over 35% in size; note: potency is the fitted concentration of half-maximal effect
Method in brief: as §1

[7] = Quantitative highthroughput screen to assess conditional lethalithy of SEM cells grown in RPMI1640 with dialyzed fetal bovine serum (RPMI+ds) (AID 1963884); note: nearly all actives have a fitted effect of over 35% in size; note: potency is the fitted concentration of half-maximal effect; for viability: series mostly up to about 46 µM
Method in brief: as §1

[8] = Cellular viability qHTS for adrenocortical cancer (ACC) cell line SW-13 (AID 1963989); details: SW-13 ACC cells viability, CellTiter-Glo, 48 h; activity (max response): hits give low values; note: nearly all actives have a fitted effect of over 65% in size; note: potency is the fitted concentration of half-maximal effect;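 for activity (max response): cells grown in serum-free medium with ITS supplement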
Method in brief: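 Luminescent ATP read-out (CellTiter-Glo, 20 min at room temperature) measured metabolically competent SW-13 cells after 48 h compound treatment. Final concentrations spanned up to 46 uM; bortezomib served as positive control.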

[9] = Cellular viability qHTS for adrenocortical cancer (ACC) cell line NCI-H295R (AID 1963990); note: nearly all actives have a fitted effect of over 60% in size
Method in brief: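 IC50 and maximal efficacy derive from four-parameter logistic modelling of titration curves, with reads scaled between DMSO-only wells (0%) and doxorubicin hydrochloride (100% inhibition). Compounds spanned up to 46 uM over 48 h.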

[10] = Quantitative highthroughput screen to assess conditional lethalithy of NOMO1 cells grown in RPMI1640 with dialyzed fetal bovine serum (RPMI+ds) (AID 1963877); note: nearly all actives have a fitted effect of over 30% in size; note: potency is the fitted concentration of half-maximal effect; for viability: series mostly up to about 46 µM
Method in brief: as §1

[11] = Quantitative highthroughput screen to assess conditional lethalithy of NOMO1 cells grown in Human Plasma-Like Medium with dialyzed fetal bovine serum (HPLM+ds) (AID 1963878); note: nearly all actives have a fitted effect of over 35% in size; note: potency is the fitted concentration of half-maximal effect
Method in brief: as §1

| SMILES | Potency [1] | Potency [2] | Potency [3] | Potency [4] | Potency [5] | Potency [6] | Potency [7] | activity (max response) [8] [%] | Potency [9] | Potency [10] | Potency [11] | Potency [8] |
| --- | --- | --- | --- | --- | --- | --- | --- | --- | --- | --- | --- | --- |
| COc1cc2c(cc1OC)C1CC(=O)C(CC(C)C)CN1CC2 (configuration not stated) | inactive | inactive | inactive | inactive | inactive | inactive | inactive | -1.87 | inactive |  |  |  |
| Cc1ccc(O)c(C(CCN(C(C)C)C(C)C)c2ccccc2)c1 (configuration not stated) | inactive | inactive | inactive | inactive | inactive | inactive | inactive | 1.99 | inactive |  |  |  |
| C[C@]12CC[C@@H]3c4ccc(O)cc4CC[C@H]3[C@H]1C[C@@H](O)[C@H]2O |  | inactive | inactive | inactive | inactive | inactive | inactive |  |  | inactive | inactive |  |
| C=CCc1cccc(C=NNC(=O)CN2CCN(Cc3ccccc3)CC2)c1O |  | 16.6 µM (active) |  | 14.8 µM (active) | 10.5 µM (active) | 16.6 µM (active) | 8.33 µM (active) |  |  | 16.6 µM (active) | 18.7 µM (active) |  |
| Cc1ccc(/C=N/NC(=O)c2ccccc2Oc2ccccc2)o1 |  | inactive | inactive |  | inactive | inactive |  | -16.3 | inactive | inactive | inactive |  |
| CC(C)N1[N]C(=C2C=c3cc(O)ccc3=N2)c2c(N)ncnc21 |  |  |  |  | 1.48 µM (active) | 2.96 µM (active) | 2.64 µM (active) |  |  | 7.43 µM (active) | 0.935 µM (active) |  |
| OCc1ccccc1O[C@@H]1O[C@H](CO)[C@H](O)[C@H](O)[C@H]1O |  |  | 16.6 µM (active) |  |  |  |  |  |  | 13.2 µM (active) | 7.43 µM (active) |  |
| CC[C@@H]1C(=O)N(C)c2cnc(Nc3ccc(C(=O)NC4CCN(C)CC4)cc3OC)nc2N1C1CCCC1 | 0.0662 µM (active) |  | 0.0332 µM (active) | 0.0332 µM (active) | 0.0372 µM (active) | 0.0469 µM (active) |  |  |  |  |  | 0.0355 µM (active) |
| O=c1[nH]c(=O)n(C2CCCO2)cc1F (configuration not stated) |  | inactive |  |  | inactive | inactive |  | 4.88 | inactive | inactive | inactive |  |

Source: PubChem BioAssay (NCATS)
